Source: PubChem (National Center for Advancing Translational Sciences (NCATS))
Pf growth 48h – P. falciparum growth inhibition at 48 hours (one generation). P. falciparum luciferase growth in erythrocytes, 48 h. AID 504832. Potency, µM (titrated, usually from 28.7 µM), for the others: at the highest dose activity change, negative = inhibition, hits mostly inhibitors. 310,000 compounds, 5.9% hits; also: potency is read from the fitted curve at half-maximal effect; % is scaled to controls: 0 for no effect and ±100 for the full control effect
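Cell-based growth assay: transgenic P. falciparum expressing firefly luciferase, cultured in red cells within RPMI 1640 containing 0.5% w/v Albumax, 24 mM bicarbonate and gentamycin. A drop in luciferase activity indicates inhibition.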
Cycloheximide cs – counter-screen hit for Shiga toxin inhibitors, cycloheximide; cell reporter, cycloheximide protein synthesis inhibition counterscreen; max response, %; 300,000 compounds, 12% hits; in the data active = max response mostly above about 13%, no sharp cut-off; inactive = mostly below about 14%; also: read at 38.3 µM for the half of the compounds with a filed dose; 0% is about no effect
Shiga inhibitor – blocks Shiga toxin action in Vero cells; Vero cells, Shiga toxin protein synthesis inhibition reporter; inhibition, % at 38.7 µM; 290,000 compounds, 9.2% hits; AID 2315; in the data active = inhibition mostly above about 28%, no sharp cut-off; inactive = mostly below about 43%; also: 0% is about no effect
Pf growth 96h – P. falciparum growth inhibition at 96 hour, primary screen for plastid delayed-death inhibitors. 320,000 compounds, 6.9% hits. P. falciparum luciferase reporter growth, 96 h. Potency, µM (titrated, usually from 28.7 µM), for the others: at the highest dose activity change, negative = inhibition, hits mostly inhibitors; also: potency is read from the fitted curve at half-maximal effect; % is scaled to controls: 0 for no effect and ±100 for the full control effect
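96 h incubation, 37 C, 5% CO2, of luciferase-reporter P. falciparum-infected RBCs (2% hematocrit, 0.05% parasitemia final) with test compounds; endpoint luminescence.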
LmPK inhibitor – blocks Leishmania mexicana pyruvate kinase activity. Q27686. purified LmPK, Kinase-Glo ATP luminescence, 1 h. Potency, µM (highest dose often 57.5 µM), inactives show at the highest dose activity change, negative = inhibition, actives largely listed as inhibitors. 290,000 compounds, 0.37% hits. AID 1721; also: potency is read from the fitted curve at half-maximal effect; % is scaled to controls: 0 for no effect and ±100 for the full control effect
Target sequence (Q27686 whole entry, looked up): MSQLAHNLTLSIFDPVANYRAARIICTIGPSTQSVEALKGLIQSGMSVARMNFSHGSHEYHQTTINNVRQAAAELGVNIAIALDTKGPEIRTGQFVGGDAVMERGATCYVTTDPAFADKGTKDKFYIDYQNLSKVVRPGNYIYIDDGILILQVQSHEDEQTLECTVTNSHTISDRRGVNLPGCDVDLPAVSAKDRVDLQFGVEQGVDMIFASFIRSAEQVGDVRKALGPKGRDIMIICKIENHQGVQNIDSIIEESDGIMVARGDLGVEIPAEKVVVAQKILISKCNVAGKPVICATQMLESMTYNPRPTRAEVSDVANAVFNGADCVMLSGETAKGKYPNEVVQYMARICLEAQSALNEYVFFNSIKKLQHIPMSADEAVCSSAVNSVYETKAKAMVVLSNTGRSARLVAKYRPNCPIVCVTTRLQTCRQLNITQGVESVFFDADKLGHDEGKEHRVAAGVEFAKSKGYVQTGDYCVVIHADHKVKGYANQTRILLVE
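0.1 nM LmPK, 0.5 mM PEP, 0.1 mM ADP; 50 mM imidazole pH 7.2, 7 mM MgCl2, 50 mM KCl; 1 h RT. Kinase-Glo luminescence readout, normalized to no-enzyme (full inhibition) and uninhibited wells.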
Starred values were filed as active, the others as inactive; i = inactive; ? = inconclusive; / = no result shown; + = active, no number. An excerpt weighted towards active compounds, which were near 22% of everything screened. Unless noted, calls follow the shape of the dose curve; as a rule, active = well fitted inhibition curve with a large enough effect; inconclusive = small, poorly fitted or top-dose-only effect, or another doubt; inactive = no such curve, though single readings can be large or run the other way.

SMILES	Pf growth 48h	Cycloheximide cs	Shiga inhibitor	Pf growth 96h	LmPK inhibitor
O=C(COc1cc2oc(=O)c3c(c2cc1Cl)CCC3)Nc1cccnc1	149%	28*	21	190%	0%
COC(=O)Cc1ccc(NC(C)=O)cc1	20%	/	/	42%	/
CCOC(=O)/C(=C/c1ccccc1)NC(=O)c1ccco1	20%	6	2	?	1%
COc1ccc(C(=O)Nc2ccc3nc4n(c(=O)c3c2)CCCC4)cc1[N+](=O)[O-]	-1%	0	-9	-26%	6%
Nc1ccc2c(c1)oc1ccccc12	42%	27*	50*	47%	-4%
CC1=C(C(=O)Nc2ccccc2)C(c2ccc(C)o2)n2c(s/c(=C/c3ccccc3)c2=O)=N1 (configuration not stated)	/	9	11	?	7%
Cc1ccc(C(=O)N/C(=C\c2cccs2)C(=O)N2CCOCC2)cc1C	10%	2	-30	15%	-8%
COn1c(SCc2cccc(Cl)c2)nc2ccccc2c1=O	?	-3	17	10µM*	-3%
CCCCc1ccc(NC(=O)C(C)CC)cc1 (configuration not stated)	43%	48*	51*	7%	?
COc1ccc(CN=C2NN=C(c3cccc(OC)c3)CS2)cc1	135%	42*	82*	-19%	-6%
Cc1ccccc1OCC(=O)Nc1cccc(N(C)S(C)(=O)=O)c1	14%	15*	+	/	-8%
CCOC(=O)CNC(=O)CSc1nnc(Cn2c(=O)sc3ccccc32)n1C	-7%	18*	11	4%	-1%
CCCOc1ccc(CNC(=S)Nc2ccccc2)cc1Cl	/	5	19	-1%	1%
CC(C)Cc1ccc(CN2CCCC(NC(=O)Cn3cnnn3)C2)cc1 (configuration not stated)	-7%	11	16	?	-2%
CCCC[C@H](NC(=O)[C@H](CC(C)C)NC(=O)CNC(=O)[C@@H](NC(=O)[C@H](Cc1ccccc1)NC(=O)[C@H](CO)NC(=O)[C@@H](N)CC(=O)O)C(C)C)C(N)=O	/	-7	-11	/	/
Cc1ccc(S(=O)(=O)N2CCC(C(=O)NCCCN3CCOCC3)CC2)cc1C	?	/	/	14%	/
CC(C)c1ccccc1OCCCCCNCCO	4.1µM*	11	13	4.1µM*	2%
COC(=O)c1ccc(OCC2c3cc(OC)c(OC)cc3CCN2C(=O)c2ccco2)cc1 (configuration not stated)	15µM*	10	-17	?	-2%
COc1ccc(S(=O)(=O)N2CCCC2C(=O)NCc2ccccc2Cl)cc1 (configuration not stated)	-10%	-5	-11	-3%	-1%
CN(C)S(=O)(=O)c1cccc(C(=O)NC2CCSc3ccccc32)c1 (configuration not stated)	?	-1	-12	12µM*	-6%
CCN(CC)S(=O)(=O)c1ccc(NC(=O)c2ccc(OCC3CCCO3)cc2)cc1 (configuration not stated)	9.3µM*	/	/	9.3µM*	/
O=C(Nc1cccc2cccnc12)c1cc(F)c(F)cc1Cl	49%	29*	/	32%	1%
O=c1cnnc(N/N=C/c2c[nH]c3ccccc23)[nH]1	15%	-2	13	?	1%
COc1ccc(/C=N/OCC(=O)Nn2c(C)nc3ccccc3c2=O)cc1	17%	4	2	4%	1%
COc1ccccc1Nc1nccc(N(C)C)c1C#N	0%	1	6	?	3%
SMILES	Pf growth 48h	Cycloheximide cs	Shiga inhibitor	Pf growth 96h	LmPK inhibitor
NC1=NC(=O)/C(=C/c2ccc(Br)cc2)S1	13%	7	/	2.3µM*	7%
Oc1ccc(/C=N/Nc2ncc(Br)cn2)c(O)c1	?	76*	115*	?	-6%
C/C=C/C(=O)Nc1cccc(C2=NOC3(C2)C[C@H](C(N)=O)N(C(=O)c2ccccc2C(=O)c2ccccc2)C3)c1 (some centres not stated)	9.3µM*	-6	-10	12µM*	-1%
COc1ccc(/C=N/N=C/c2ccc(OC)c(OC)c2)cc1OC	3.7µM*	-4	-4	117%	-11%
COc1ccc(C(=O)O)cc1S(=O)(=O)Nc1ccccc1-c1ccccc1	2%	-2	23	18%	-6%
C=C(C)c1cccc(C(C)(C)NC(=O)NCC2CCCO2)c1 (configuration not stated)	7.4µM*	-1	-14	96%	6%
O=C1C=C(Nc2cccc(O)c2)CC(c2ccco2)C1 (configuration not stated)	25%	1	15	1%	8%
CSc1nc2sc3c(c2c(=O)[nH]1)CC(C)(C)OC3	?	7	/	-20%	8%
COc1cccc(CNc2ncnc3cc(OC)c(OC)cc23)c1	?	-2	2	?	1%
N#Cc1nc(-c2cccs2)oc1N1CCN(Cc2ccccc2)CC1	-18%	16*	22	28%	-13%
COc1ccccc1C(=O)Nc1nnc(SCC(=O)NCc2ccco2)s1	215%	43*	63*	114%	1%
CCCCc1nc(NCCNC(=O)c2ccccc2)c(C#N)c2c1CSC(C)(C)C2	/	-6	-9	2.3µM*	3%
Cc1cc(NC(=O)CCC(=O)N(Cc2cccs2)C(C)(C)C(=O)NC2CCCCC2)no1	-16%	-4	-12	?	-3%
Cn1c(SCC(=O)c2ccc3c(c2)Cc2ccccc2-3)nnc1-c1cccc(N)c1	?	20*	14	?	-3%
Cc1ccc(/C=N/n2cnc3sc(C)c(C)c3c2=O)o1	i	26*	47	56%	8%
CCCSc1n[nH]c(NC(C)=O)n1	/	1	-4	28%	-4%
CCC/C=C1/CCCOC(C(=O)NCCOC)(C(F)(F)F)C1 (configuration not stated)	/	19	-3	/	/
Cc1cc(C)nc(Nc2ccc(N3CCOCC3)cc2)n1	/	17*	70	/	-11%
COc1cccc(NC(=O)N2CCN(c3cccc(C)c3)C(C)C2)c1 (configuration not stated)	-4%	34*	50*	3%	4%
O=C(O)C1CCCCC1C(=O)NCc1ccccc1 (configuration not stated)	/	-1	-1	-18%	-7%
CC(=Nc1ccc(C)c(C)c1)C1=C(O)CSC1=O	/	23*	45	-28%	0%
Cc1cccc(NCC(=O)N/N=C\c2ccc[nH]2)c1	-1%	1	-12	7%	-1%
